Assay results reported in the supplement of paper PMC10849652.
About 7,900 targets were measured; listed, in parts, are those with a hit and a random draw of the rest. About 0.6% of all pairs of compound and target were hits. Unmarked numbers belong to inactive results.

Key:
Experiment in all cases: log2 fold change, soluble protein after heating vs DMSO (PISA); higher = thermal stabilisation; K562 cells, 10 uM, 30 min; active = over 0.2 and 3.5 SD of the protein, either way, in both replicates (recomputed)
[1] = compound: COC1=CC=C(C=C1)CN2C=CC3=C2C=C(C=C3)C(=O)NO
In short: (§1)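 For each measurement, 10 μM compound was applied for 30 min to K562 cells at 2×10^6 cells/mL. Aliquots were heated for 3 min across 48°C-58°C, pooled, and extracted in PBS with 0.5% NP-40 at 4°C; the supernatant after 21,000xg for 90 min was soluble protein. This was quantified by TMTpro 16plex LC-MS/MS with channel sums equalised, and thermal stability was reported relative to control samples from duplicates, on a log2 fold-change scale.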

[2] = compound: CON(C)C(=O)N1N=C(c2cc(F)ccc2F)S[C@@]1(CCCN)c1ccccc1 [filanesib]
In short: as §1

[3] = compound: CO[C@H]1C[C@@H]2CC[C@@H](C)[C@@](O)(O2)C(=O)C(=O)N2CCCC[C@H]2C(=O)O[C@H]([C@H](C)C[C@@H]2CC[C@H](n3cnnn3)[C@H](OC)C2)CC(=O)[C@H](C)/C=C(\C)[C@@H](O)[C@@H](OC)C(=O)[C@H](C)C[C@H](C)/C=C/C=C/C=C/1C [zotarolimus]
In short: as §1

[4] = compound: COc1cc(C(=O)O)ccc1NC(=O)[C@@H]1N[C@@H](CC(C)(C)C)[C@](C#N)(c2ccc(Cl)cc2F)[C@H]1c1cccc(Cl)c1F [idasanutlin]
In short: as §1

[5] = compound: COc1cc(Nc2ncc3c(n2)-c2ccc(Cl)cc2C(c2c(F)cccc2OC)=NC3)ccc1C(=O)O [alisertib]
In short: as §1

[6] = compound: COc1cc2nc(-c3cc(F)ccc3O)nc(N[C@@H]3CNC[C@H]3C(C)(C)O)c2cc1OC
In short: as §1

[7] = compound: COc1cc2ncnc(Nc3ccc(F)c(Cl)c3)c2cc1OCCCN1CCOCC1 [gefitinib]
In short: as §1

[8] = compound: COc1cccc2cc(-c3nc([C@H]4CC[C@H](C(=O)O)CC4)n4ncnc(N)c34)[nH]c12
In short: as §1

[9] = compound: CS(=O)(=O)CCNCc1ccc(-c2ccc3ncnc(Nc4ccc(OCc5cccc(F)c5)c(Cl)c4)c3c2)o1 [lapatinib]
In short: as §1

[10] = compound: CS(=O)(=O)N1CCN(Cc2cc3nc(-c4cccc5[nH]ncc45)nc(N4CCOCC4)c3s2)CC1 [pictilisib]
In short: as §1

[11] = compound: CS(=O)(=O)c1ccc(-c2cnc(N)c(C(=O)Nc3ccccc3)n2)cc1
In short: as §1

[12] = compound: C[C@@H](Oc1cc(-c2cnn(C3CCNCC3)c2)cnc1N)c1c(Cl)ccc(F)c1Cl [crizotinib]
In short: as §1

[13] = compound: C[C@@H]1COCCN1C2=NC(=NC(=C2)C3(CC3)S(=O)(=O)C)C4=C5C=CNC5=CC=C4
In short: as §1

[14] = compound: C[C@H](C1=CC=C(C=C1)C(=O)NC2=C3C=CNC3=NC=C2)N
In short: as §1

[15] = compound: C[C@H](Nc1ncnc2nc[nH]c12)c1cc2cccc(Cl)c2c(=O)n1-c1ccccc1 [duvelisib]
In short: as §1

[16] = compound: Cc1cc(Nc2cc(CN3CCOCC3)c3nc(C)c(Cc4ccc(Cl)cc4F)n3n2)n[nH]1 [gandotinib]
In short: as §1

[17] = compound: Cc1cc(Nc2cc(N3CCN(C)CC3)nc(Sc3ccc(NC(=O)C4CC4)cc3)n2)n[nH]1 [tozasertib]
In short: as §1

[18] = compound: Cc1cc(SCc2sc(-c3ccc(C(F)(F)F)cc3)nc2C)ccc1OCC(=O)O
In short: as §1

[19] = compound: Cc1ccc(-n2nc(C(C)(C)C)cc2NC(=O)Nc2ccc(OCCN3CCOCC3)c3ccccc23)cc1 [doramapimod]
In short: as §1

[20] = compound: Cc1ccc(C(=O)N(CCCN)[C@@H](c2nc3cc(Cl)ccc3c(=O)n2Cc2ccccc2)C(C)C)cc1 [ispinesib]
In short: as §1

Sequence of UniProt Q5TA31 (Q5TA31 whole entry, looked up): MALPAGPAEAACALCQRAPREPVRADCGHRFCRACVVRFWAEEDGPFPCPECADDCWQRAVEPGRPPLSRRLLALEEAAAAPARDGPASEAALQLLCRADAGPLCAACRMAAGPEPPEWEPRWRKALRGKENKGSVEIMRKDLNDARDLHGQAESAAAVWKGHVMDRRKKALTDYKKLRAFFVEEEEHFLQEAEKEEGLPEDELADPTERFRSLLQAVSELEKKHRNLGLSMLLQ
Sequence of UniProt Q96D15 (Q96D15 whole entry, looked up): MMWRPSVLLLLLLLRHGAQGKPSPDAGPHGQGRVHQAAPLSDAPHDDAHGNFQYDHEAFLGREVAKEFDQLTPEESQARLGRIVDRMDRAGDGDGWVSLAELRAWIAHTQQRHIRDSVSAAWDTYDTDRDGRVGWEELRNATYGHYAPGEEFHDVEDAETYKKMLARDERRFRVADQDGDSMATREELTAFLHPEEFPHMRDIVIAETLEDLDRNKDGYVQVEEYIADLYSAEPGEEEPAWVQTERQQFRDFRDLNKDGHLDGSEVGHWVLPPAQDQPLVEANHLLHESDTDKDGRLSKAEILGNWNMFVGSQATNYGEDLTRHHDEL
Sequence of UniProt Q8NBN7 (Q8NBN7 whole entry, looked up): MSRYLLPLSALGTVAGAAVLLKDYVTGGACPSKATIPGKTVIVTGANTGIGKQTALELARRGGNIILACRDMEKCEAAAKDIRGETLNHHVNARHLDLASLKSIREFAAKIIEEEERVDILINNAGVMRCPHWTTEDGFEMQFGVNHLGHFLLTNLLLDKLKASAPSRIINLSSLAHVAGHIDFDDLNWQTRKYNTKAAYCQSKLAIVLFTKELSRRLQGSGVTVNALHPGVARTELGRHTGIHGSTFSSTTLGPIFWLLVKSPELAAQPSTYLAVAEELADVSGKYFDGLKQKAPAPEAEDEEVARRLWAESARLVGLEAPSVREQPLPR
Sequence of UniProt P11233 (P11233 whole entry, looked up): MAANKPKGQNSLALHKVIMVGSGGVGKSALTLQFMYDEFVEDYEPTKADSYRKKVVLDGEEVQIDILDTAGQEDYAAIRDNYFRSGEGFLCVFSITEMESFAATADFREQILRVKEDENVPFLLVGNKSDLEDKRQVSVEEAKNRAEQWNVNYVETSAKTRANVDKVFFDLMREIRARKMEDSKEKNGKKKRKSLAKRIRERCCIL
Sequence of UniProt Q8WWV3 (Q8WWV3 whole entry, looked up): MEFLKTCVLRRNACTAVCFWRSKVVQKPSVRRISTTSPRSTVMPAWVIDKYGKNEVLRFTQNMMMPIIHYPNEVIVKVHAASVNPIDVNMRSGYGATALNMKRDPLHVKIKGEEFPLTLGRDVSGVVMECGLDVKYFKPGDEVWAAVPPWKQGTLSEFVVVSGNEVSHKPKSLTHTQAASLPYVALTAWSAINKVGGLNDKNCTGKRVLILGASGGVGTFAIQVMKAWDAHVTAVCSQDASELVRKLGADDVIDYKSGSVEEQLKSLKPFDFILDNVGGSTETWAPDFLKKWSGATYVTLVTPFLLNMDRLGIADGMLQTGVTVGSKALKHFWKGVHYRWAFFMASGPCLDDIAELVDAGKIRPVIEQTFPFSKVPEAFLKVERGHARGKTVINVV
Sequence of UniProt Q96DM3 (Q96DM3 whole entry, looked up): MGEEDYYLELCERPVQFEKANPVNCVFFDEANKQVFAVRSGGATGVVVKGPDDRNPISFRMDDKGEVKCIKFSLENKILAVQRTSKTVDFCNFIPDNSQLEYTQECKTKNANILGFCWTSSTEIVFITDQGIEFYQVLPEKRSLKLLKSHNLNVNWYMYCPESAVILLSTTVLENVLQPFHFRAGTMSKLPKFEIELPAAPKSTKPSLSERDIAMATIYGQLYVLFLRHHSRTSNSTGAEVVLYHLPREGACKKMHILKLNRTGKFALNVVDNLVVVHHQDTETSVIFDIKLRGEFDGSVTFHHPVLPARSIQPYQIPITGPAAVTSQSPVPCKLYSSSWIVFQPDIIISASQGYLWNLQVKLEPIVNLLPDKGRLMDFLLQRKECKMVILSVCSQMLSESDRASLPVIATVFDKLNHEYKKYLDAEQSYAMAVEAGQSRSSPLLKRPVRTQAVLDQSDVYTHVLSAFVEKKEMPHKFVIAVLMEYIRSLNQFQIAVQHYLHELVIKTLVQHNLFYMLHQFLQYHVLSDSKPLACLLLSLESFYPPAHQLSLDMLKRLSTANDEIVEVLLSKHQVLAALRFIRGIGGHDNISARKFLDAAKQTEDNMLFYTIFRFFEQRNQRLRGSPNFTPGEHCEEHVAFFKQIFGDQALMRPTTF
Sequence of UniProt Q9GZR1 (Q9GZR1 whole entry, looked up): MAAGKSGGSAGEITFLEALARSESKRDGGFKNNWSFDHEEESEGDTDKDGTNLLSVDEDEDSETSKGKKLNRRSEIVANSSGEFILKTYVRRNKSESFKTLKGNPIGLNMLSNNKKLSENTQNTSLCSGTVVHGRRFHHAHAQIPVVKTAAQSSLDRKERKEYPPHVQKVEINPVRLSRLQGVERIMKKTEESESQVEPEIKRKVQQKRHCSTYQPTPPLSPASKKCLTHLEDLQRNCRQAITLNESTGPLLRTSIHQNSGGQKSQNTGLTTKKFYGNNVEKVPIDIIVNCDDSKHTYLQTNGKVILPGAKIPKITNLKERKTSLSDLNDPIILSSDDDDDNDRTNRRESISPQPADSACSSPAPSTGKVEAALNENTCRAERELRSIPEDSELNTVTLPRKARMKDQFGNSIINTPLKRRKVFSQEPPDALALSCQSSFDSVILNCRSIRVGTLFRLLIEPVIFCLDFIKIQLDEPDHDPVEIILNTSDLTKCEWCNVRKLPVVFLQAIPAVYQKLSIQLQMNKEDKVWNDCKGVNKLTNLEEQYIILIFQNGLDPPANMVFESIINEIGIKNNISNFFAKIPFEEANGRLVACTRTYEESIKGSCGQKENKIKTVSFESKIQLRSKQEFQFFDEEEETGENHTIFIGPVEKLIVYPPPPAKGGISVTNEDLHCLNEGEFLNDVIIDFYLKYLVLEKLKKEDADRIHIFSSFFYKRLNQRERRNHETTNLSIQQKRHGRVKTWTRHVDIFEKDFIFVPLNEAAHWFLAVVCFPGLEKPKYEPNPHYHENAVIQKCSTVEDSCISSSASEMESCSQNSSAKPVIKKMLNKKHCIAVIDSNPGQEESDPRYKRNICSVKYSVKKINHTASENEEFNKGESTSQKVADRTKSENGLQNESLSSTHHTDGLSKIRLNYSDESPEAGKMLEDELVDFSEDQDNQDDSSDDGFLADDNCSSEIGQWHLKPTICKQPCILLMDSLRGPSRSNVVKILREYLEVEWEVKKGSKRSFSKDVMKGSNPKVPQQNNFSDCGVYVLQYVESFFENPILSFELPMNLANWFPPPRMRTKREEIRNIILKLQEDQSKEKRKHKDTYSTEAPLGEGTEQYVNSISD
Sequence of UniProt P06400 (P06400 whole entry, looked up): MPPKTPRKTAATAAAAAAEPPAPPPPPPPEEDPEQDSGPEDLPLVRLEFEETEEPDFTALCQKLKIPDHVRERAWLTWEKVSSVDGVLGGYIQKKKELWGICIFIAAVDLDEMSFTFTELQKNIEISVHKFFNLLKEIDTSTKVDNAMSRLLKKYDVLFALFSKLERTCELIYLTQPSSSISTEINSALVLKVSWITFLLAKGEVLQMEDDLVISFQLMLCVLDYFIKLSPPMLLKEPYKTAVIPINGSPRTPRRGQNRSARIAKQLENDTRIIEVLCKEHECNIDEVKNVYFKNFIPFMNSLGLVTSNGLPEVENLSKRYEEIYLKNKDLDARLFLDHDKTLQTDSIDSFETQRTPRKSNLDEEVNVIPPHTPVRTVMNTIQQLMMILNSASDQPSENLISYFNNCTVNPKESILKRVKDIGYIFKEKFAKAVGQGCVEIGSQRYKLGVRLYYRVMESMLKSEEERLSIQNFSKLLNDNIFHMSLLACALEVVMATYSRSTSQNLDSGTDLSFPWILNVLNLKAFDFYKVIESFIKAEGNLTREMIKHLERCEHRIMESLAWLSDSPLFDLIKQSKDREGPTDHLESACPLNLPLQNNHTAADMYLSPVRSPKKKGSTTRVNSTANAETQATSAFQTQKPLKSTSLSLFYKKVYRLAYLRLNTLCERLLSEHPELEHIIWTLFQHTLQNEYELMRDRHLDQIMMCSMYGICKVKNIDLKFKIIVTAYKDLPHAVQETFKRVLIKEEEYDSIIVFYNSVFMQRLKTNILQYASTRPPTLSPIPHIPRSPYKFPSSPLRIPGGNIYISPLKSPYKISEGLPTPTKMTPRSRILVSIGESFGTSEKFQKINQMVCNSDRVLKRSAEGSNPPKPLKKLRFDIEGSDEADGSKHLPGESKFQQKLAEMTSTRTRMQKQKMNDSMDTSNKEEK
Sequence of UniProt Q9BQY4 (Q9BQY4 whole entry, looked up): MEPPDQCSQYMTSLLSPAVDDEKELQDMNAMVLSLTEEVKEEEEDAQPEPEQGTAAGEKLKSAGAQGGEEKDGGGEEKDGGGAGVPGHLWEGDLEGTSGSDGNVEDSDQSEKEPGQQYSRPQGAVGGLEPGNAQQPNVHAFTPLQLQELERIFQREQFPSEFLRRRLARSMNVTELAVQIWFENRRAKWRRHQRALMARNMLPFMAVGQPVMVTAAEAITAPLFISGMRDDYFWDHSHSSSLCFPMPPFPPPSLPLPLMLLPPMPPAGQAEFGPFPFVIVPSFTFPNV
Sequence of UniProt Q99719 (Q99719 whole entry, looked up): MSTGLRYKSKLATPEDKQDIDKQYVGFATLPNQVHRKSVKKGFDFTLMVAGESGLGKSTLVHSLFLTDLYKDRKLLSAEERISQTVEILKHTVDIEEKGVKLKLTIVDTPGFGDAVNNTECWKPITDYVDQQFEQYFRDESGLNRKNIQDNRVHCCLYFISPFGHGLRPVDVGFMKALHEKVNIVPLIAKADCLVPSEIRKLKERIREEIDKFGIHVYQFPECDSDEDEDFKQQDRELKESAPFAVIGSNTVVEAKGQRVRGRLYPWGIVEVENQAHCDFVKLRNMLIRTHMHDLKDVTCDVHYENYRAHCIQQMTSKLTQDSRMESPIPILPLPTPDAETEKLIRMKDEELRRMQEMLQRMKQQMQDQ

| Target | log2 fold change [1] | log2 fold change [2] | log2 fold change [3] | log2 fold change [4] | log2 fold change [5] | log2 fold change [6] | log2 fold change [7] | log2 fold change [8] | log2 fold change [9] | log2 fold change [10] | log2 fold change [11] | log2 fold change [12] | log2 fold change [13] | log2 fold change [14] | log2 fold change [15] | log2 fold change [16] | log2 fold change [17] | log2 fold change [18] | log2 fold change [19] | log2 fold change [20] |
| --- | --- | --- | --- | --- | --- | --- | --- | --- | --- | --- | --- | --- | --- | --- | --- | --- | --- | --- | --- | --- |
| RHOXF2 (UniProt Q9BQY4) | 0.017 | 0.013 | -0.039 | 0.02 | -0.068 | -0.001 | -0.021 | 0.056 | -0.028 | 0.088 | 0.027 | 0.001 | 0.073 | 0.018 | 0.04 | -0.045 | -0.029 | -0.092 | 0.008 | 0.009 |
| RPL31 (UniProt P62899) | -0.084 | 0.277 | -0.013 | 0.151 | -0.118 | -0.013 | -0.075 | -0.25 | 0.103 | -0.092 | -0.08 | 0.079 | -0.56 | 0.396 | -0.158 | 0.35 | 0.029 | -0.001 | 0.173 | -0.167 |
| RGS10 (UniProt O43665) | -0.023 | -0.081 | 0.115 | 0.086 | -0.053 | 0.003 | 0.056 | -0.014 | 0.029 | -0.028 | 0.014 | -0.045 | 0.012 | -0.231 | 0.008 | -0.023 | 0.053 | 0.024 | 0.006 | 0.017 |
| RNF187 (UniProt Q5TA31) | 0.028 | 0.003 | -0.006 | -0.032 | -0.104 | 0.047 | -0.012 | -0.053 | -0.07 | -0.037 | -0.097 | -0.018 | -0.019 | -0.027 | 0.015 | -0.111 | -0.069 | 0.038 | 0.015 | 0.191 |
| RTN4IP1 (UniProt Q8WWV3) | 0.206 | -0.081 | 0.097 | 1.17 (active) | -0.22 | -0.013 | 0.125 | 0.256 | 0.003 | -0.003 | 0.015 | -0.084 | 0.064 | -0.045 | 0.276 | 0.117 | -0.108 | 0.225 | 0.041 | -0.137 |
| SENP6 (UniProt Q9GZR1) | 0.029 | 0.115 | -0.077 | 0.088 | -0.016 | 0.016 | 0.028 | 0.039 | 0.066 | 0.076 | -0.016 | -0.015 | -0.134 | -0.002 | 0.024 | -0.056 | 0.02 | -0.046 | 0.006 | -0.046 |
| RPS13 (UniProt P62277) | -0.132 | 0.394 | 0.015 | 0.145 | -0.164 | -0.012 | -0.051 | -0.316 | 0.117 | -0.226 | -0.053 | 0.076 | -0.548 | 0.403 | -0.201 | 0.296 | 0.021 | -0.013 | 0.247 | -0.195 |
| SART3, A0A499FI31 | 0.059 | -0.036 | 0.054 | -0.044 | -0.042 | -0.192 | -0.019 | -0.019 | 0.016 | -0.083 | -0.011 | 0.097 | 0.049 | -0.124 | 0.012 | -0.056 | 0.078 | 0.051 | -0.03 | 0.038 |
| SEPTIN5 (UniProt Q99719) | 0.034 | -0.003 | 0.013 | -0.067 | -0.044 | 0 | 0.006 | 0.02 | -0.035 | 0.08 | 0.004 | 0.017 | 0.036 | -0.036 | 0.002 | -0.023 | -0.008 | -0.017 | -0.017 | 0.027 |
| RDH13 (UniProt Q8NBN7) | 0.056 | -0.135 | 0.072 | -0.019 | -0.005 | -0.064 | 0.018 | 0.084 | 0 | 0.042 | 0.04 | -0.231 | 0.161 | -0.019 | 0.082 | -0.08 | -0.101 | 0.029 | -0.037 | -0.322 (active) |
| RCN3 (UniProt Q96D15) | -0.065 | 0.054 | -0.068 | -0.122 | 0 | 0.043 | 0 | 0.132 | -0.025 | 0.087 | -0.016 | -0.028 | -0.02 | -0.041 | -0.022 | 0.029 | -0.087 | -0.058 | 0.092 | -0.033 |
| RMC1 (UniProt Q96DM3) | -0.002 | -0.058 | -0.015 | -0.047 | -0.059 | -0.006 | 0.045 | 0.044 | -0.029 | -0.105 | 0.021 | -0.509 (active) | 0.061 | -0.012 | -0.005 | 0.027 | 0.026 | 0.066 | 0.038 | -0.254 (active) |
| RIC8A isoform 3 (UniProt Q9NPQ8) | -0.007 | -0.046 | -0.058 | -0.032 | 0.159 | -0.095 | 0.043 | 0.009 | 0.001 | -0.002 | 0.042 | -0.085 | -0.036 | 0.094 | 0.036 | -0.038 | 0.177 | 0.193 | 0.094 | -0.145 |
| RALA (UniProt P11233) | 0.348 (active) | -0.025 | 0.035 | -0.019 | -0.066 | -0.066 | 0.004 | 0.053 | 0.025 | -0.099 | 0.026 | 0.112 | 0.088 | -0.097 | -0.046 | -0.001 | 0.016 | -0.009 | -0.009 | 0.03 |
| RB1 (UniProt P06400) | -0.028 | -0.08 | 0.011 | 0 | -0.016 | -0.325 (active) | 0.006 | 0.052 | 0.025 | 0.033 | 0.041 | -0.112 | 0.117 | -0.07 | 0.033 | -0.168 | -0.001 | -0.024 | 0.022 | -0.002 |
